Cycloheximide cs = Cycloheximide Counterscreen for Small Molecule Inhibitors of Shiga Toxin; cell reporter, cycloheximide protein synthesis inhibition counterscreen; max response, %; actives 12% (n = 300,000); AID 2314, 2010; in the data active means max response mostly above about 13%, no sharp cut-off; inactive means mostly below about 14%; further: read at 38.3 µM for the half of the compounds with a filed dose
FMDV antiviral = High Throughput Screening for Foot and Mouth Disease Virus Antivirals; FMDV antiviral cell-based qHTS; Potency, µM (highest dose often 57.9 µM), hits mostly inhibitors; actives 1.2% (n = 410,000); calls by dose curve; tested in HEK293T cells; further: read-out not given here; nearly all actives have a fitted effect of over 45% in size
Shiga inhibitor = A qHTS for Small Molecule Inhibitors of Shiga Toxin. actives 9.2% (n = 290,000). AID 2315, 2010. inhibition, % at 38.7 µM. Vero cells, Shiga toxin protein synthesis inhibition reporter; in the data active means inhibition mostly above about 28%, no sharp cut-off; inactive means mostly below about 43%
Sm TGR block = qHTS Assay for the Inhibitors of Schistosoma Mansoni Peroxiredoxins; Schistosoma mansoni thioredoxin glutathione reductase (TGR), Q962Y6; purified TGR, DTNB reduction, TNB absorbance 405 nm; Potency, µM (titrated, usually from 114 µM), most hits filed as inhibitors; actives 3% (n = 360,000); active means well fitted inhibition curve with a large enough effect; inconclusive means small, poorly fitted or top-dose-only effect; inactive means no such curve, though single readings can be large or run the other way; further: nearly all actives have a fitted effect of over 60% in size
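TGR 20 nM + NADPH 100 uM (dispensed conc.), cpd preinc 15 min RT; start with NADPH (500 uM addition) then DTNB (15 mM addition). Kinetic TNB absorbance, 405 nm filter. Four-parameter Hill fit across titration.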
Hits are given with their value. Hits are enriched below; roughly 12% of the tested compounds scored in any of these assays.

Screening N#CC1=C(N)SC(N)=C(C#N)C1c1ccnc2ccccc12 returned Cycloheximide cs inactive, FMDV antiviral inactive, Shiga inhibitor inactive and Sm TGR block inconclusive.
`COCc1cc(CN(C)C(=O)c2oc3c(F)cccc3c2C)[nH]n1` gave Cycloheximide cs 24, FMDV antiviral inactive, Shiga inhibitor inactive and Sm TGR block inactive.
For CCOc1cc(/C=C/c2nc3cc(C)c(C)cc3s2)ccc1OCC(=O)N1CCOCC1 the results were Cycloheximide cs inactive, FMDV antiviral inactive, Shiga inhibitor inactive and Sm TGR block inactive.
For O=C(CCCCCNC(=O)c1ccccc1)N/N=C/c1ccccc1O the results were Cycloheximide cs 25.1, FMDV antiviral inactive, Shiga inhibitor inactive and Sm TGR block inactive.
Cc1ccccc1OCc1nc2ccccc2c(=O)n1/N=C/c1cn[nH]c1-c1ccc(Br)cc1 was read as Cycloheximide cs 13.0, FMDV antiviral inconclusive, Shiga inhibitor inactive and Sm TGR block inactive.
`O=C(Cn1ncc(Cl)c(Cl)c1=O)NC1CCCCC1` gave FMDV antiviral 35µM and Sm TGR block 25µM.
`N#C/C(=C/c1ccc([N+](=O)[O-])cc1)C(=O)Nc1ccccc1O` gave Cycloheximide cs 62, FMDV antiviral inactive, Shiga inhibitor 74 and Sm TGR block inactive.
Screening COc1ccc(CCN2C(=O)N(c3ccc(F)cc3)C(=O)C2CC(=O)Nc2ccc(OC)cc2)cc1 (stereo not given) returned FMDV antiviral inactive and Sm TGR block inactive.
O=C(c1ccccc1)c1ccc(Sc2ccc([N+](=O)[O-])cc2)cc1 was read as Cycloheximide cs inactive, FMDV antiviral inactive, Shiga inhibitor inactive and Sm TGR block inactive.
For CC1(C)Cc2c(c(N3CCOCC3)nc3sc4c(NCc5ccco5)nnnc4c23)CS1 the results were Cycloheximide cs inactive, FMDV antiviral inactive, Shiga inhibitor inactive and Sm TGR block 40µM.
Screening CCOc1ccc(/C(O)=C2/C(=O)C(=O)N(CCOCCO)C2c2ccccc2)cc1 (stereo not given) returned Cycloheximide cs 18.1, FMDV antiviral inactive, Shiga inhibitor inactive and Sm TGR block inactive.
CCOc1cc2sc(N3CCC(C(=O)Nc4ccc(C(C)C)cc4)CC3)nc2cc1Br was read as Cycloheximide cs 56, FMDV antiviral inactive, Shiga inhibitor 120 and Sm TGR block inactive.
Cc1ccc(NCCC(=O)c2cccs2)cc1 was read as Cycloheximide cs 46, FMDV antiviral inactive, Shiga inhibitor 80 and Sm TGR block 1.3µM.
Cc1oc(-c2ccc(Cl)cc2)nc1CN1CCCC(C(=O)NCCCN2CCOCC2)C1 (stereo not given) was read as Cycloheximide cs inactive, FMDV antiviral inactive, Shiga inhibitor inactive and Sm TGR block 79.4µM.
CCOC(=O)c1ccc(NC(=O)C2CCCN(c3ncnc4onc(-c5ccc(F)cc5)c34)C2)cc1 (stereo not given) was read as FMDV antiviral inactive and Sm TGR block inactive.
COc1ccc(Cn2ccc3nc(C)c(C(=O)Nc4ccc(OC)cc4OC)cc3c2=O)cc1 was read as FMDV antiviral inactive and Sm TGR block inactive.
`COc1ccc(N2CC(NC(=O)COc3ccccc3C)CC2=O)cc1OC` (stereo not given) gave FMDV antiviral inactive and Sm TGR block inactive.
Screening CCOC(=O)c1sc2ccccc2c1S(=O)(=O)Nc1cccc(C(F)(F)F)c1 returned FMDV antiviral inactive and Sm TGR block inactive.
Cc1ccc(Cc2cnc(NC(=O)c3ccco3)s2)cc1 was read as Cycloheximide cs 34.8, Shiga inhibitor 66.7 and Sm TGR block inactive.
Screening CCC(C)NC(=O)CSc1nc2c(sc3ccccc32)c(=O)n1Cc1ccccc1Cl (stereo not given) returned FMDV antiviral inactive and Sm TGR block inactive.
`O=[N+]([O-])c1nn(-c2ccc(Cl)cc2)n(O)c1=NCc1cccnc1` gave Cycloheximide cs 23, FMDV antiviral inactive, Shiga inhibitor inactive and Sm TGR block inactive.
Screening CCOc1ccc2nc(N3CCN(C(=O)c4ccco4)CC3)sc2c1 returned FMDV antiviral inactive and Sm TGR block inactive.
For Cc1ccc(CN2CCN(Cc3ccco3)CC2)cc1 the results were Cycloheximide cs inactive, FMDV antiviral inactive, Shiga inhibitor inactive and Sm TGR block inactive.
COC(=O)N/N=C(\C)c1cccc(C(F)(F)F)c1 was read as Cycloheximide cs 29, FMDV antiviral inactive, Shiga inhibitor inactive and Sm TGR block inactive.
`CCCNC1=C(N(C(C)=O)c2cccc(F)c2)C(=O)c2ccccc2C1=O` gave Cycloheximide cs inactive, FMDV antiviral 28.2µM, Shiga inhibitor inactive and Sm TGR block inactive.
For CCC(C)c1ccc(NC(=O)c2ccco2)cc1 (stereo not given) the results were Cycloheximide cs 25.7, FMDV antiviral inactive, Shiga inhibitor inactive and Sm TGR block inactive.
Screening O=C(O)CCc1ccc(-c2ccc(F)cc2)n1CC1CCCO1 (stereo not given) returned Cycloheximide cs inactive, FMDV antiviral inactive, Shiga inhibitor inactive and Sm TGR block inconclusive.
For CCOC(=O)COc1c(OC)cc(Cl)cc1C1Nc2ccccc2C(=O)N1c1cccc(C)c1 (stereo not given) the results were Cycloheximide cs inactive, FMDV antiviral inactive, Shiga inhibitor inactive and Sm TGR block inactive.
`S=C(Nc1ccccn1)NC1CCCCC1` gave Cycloheximide cs inactive, FMDV antiviral inactive, Shiga inhibitor inactive and Sm TGR block inactive.
Screening C=CCNc1nc(Nc2ccc([N+](=O)[O-])cc2)nc(OC)n1 returned Cycloheximide cs inactive, FMDV antiviral inactive, Shiga inhibitor inactive and Sm TGR block inactive.
Cc1ccc(NC(=O)Cn2c(=O)ccc3cc(S(=O)(=O)N4CCC(C)CC4)ccc32)c(C)c1 was read as FMDV antiviral inactive and Sm TGR block inactive.
`CCOc1ccccc1NC(=O)Cn1c(=O)n(Cc2nc(C)no2)c(=O)c2ccccc21` gave FMDV antiviral inactive and Sm TGR block inactive.
Cc1ccc(NC(=O)N/C=C/c2ccccc2)cc1 was read as Cycloheximide cs 24, FMDV antiviral inactive, Shiga inhibitor 42 and Sm TGR block inactive.
For Cc1ccc(NC(=O)CCOc2ccccc2C)cc1C the results were Cycloheximide cs 25.5, FMDV antiviral inactive, Shiga inhibitor inactive and Sm TGR block inactive.
CCOC(=O)C(CC)Sc1ncnc2sc3c(c12)CCCC3 (stereo not given) was read as FMDV antiviral inactive and Sm TGR block inactive.
Screening COc1ccc(N(CC(=O)NCc2ccco2)S(C)(=O)=O)cc1OC returned Cycloheximide cs inactive, FMDV antiviral inactive, Shiga inhibitor inactive and Sm TGR block inactive.
CC(C)(C)[C@@H](O)C(Cc1ccc(Cl)cc1)n1cncn1 (stereo not given in full) was read as Cycloheximide cs inactive and Shiga inhibitor inactive.
`CCOC(=O)c1c(N)sc2c1CCC1C(=O)N(C3CCCCC3)C(=O)C21` (stereo not given) gave Cycloheximide cs 32.2, FMDV antiviral inactive, Shiga inhibitor inactive and Sm TGR block inactive.
Screening Cc1cc(C)c2c(CN3CCN(CCO)CC3)cc(=O)oc2c1 returned Cycloheximide cs 72.0, FMDV antiviral inactive, Shiga inhibitor 57.2 and Sm TGR block inactive.
`C/C(=N\Nc1ccc(Cl)cc1)c1c(O)cc(C)oc1=O` gave Cycloheximide cs inactive, FMDV antiviral inactive, Shiga inhibitor inactive and Sm TGR block 22µM.
Screening COc1ccc(/C=C/c2nc3ccccc3c(=O)n2-c2cccc(C(F)(F)F)c2)cc1 returned FMDV antiviral inactive and Sm TGR block inactive.
Screening COc1ccccc1-n1c(/C=C/c2c(C)n(C)c3ccccc23)nc2ccccc2c1=O returned FMDV antiviral inconclusive and Sm TGR block inactive.
COc1ccc(-n2nc(C(=O)N3CCN(c4cccc(C)c4)C(C)C3)c3c4ccccc4n(C)c3c2=O)cc1Cl (stereo not given) was read as FMDV antiviral inactive and Sm TGR block inactive.
Screening Cc1ccc2nc(-c3sc4nc(C)ccc4c3N)[nH]c2c1 returned Cycloheximide cs 33, FMDV antiviral inconclusive, Shiga inhibitor 44 and Sm TGR block inactive.

Screening results: PubChem BioAssay, National Center for Advancing Translational Sciences (NCATS)
